Laboratory results published in the supplement of paper PMC11624193, “Coupling cellular drug-target engagement to downstream pharmacology with CeTEAM” (Nature Communications, 2024).
Where “and” joins values, the source holds several entries; their conditions need not be identical. Equal entries are not always repeated. Structures can show the parent of a compound that is named as a salt. A number with no mark means an inactive call.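 Rule for the calls: active = log2 fold change beyond 2 SD from the library mean after excluding viability outliers; inactive = within 2 SD.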

These molecules were tested against PARP1 L713F-nLuc biosensor (HCT116) (UniProt P09874) (assay: PARP1 L713F-nLuc/akaLuc ratio relative to DMSO control (biosensor stabilization) (fold change); higher = more PARP1 biosensor stabilization (target engagement / stabilizer), active = hit call of the paper). Details: stock concentration (mM; final µM = stock mM x 1): 2; 24 h.
PARP1 L713F-nLuc biosensor (HCT116), sequence (P09874 whole entry L713F, looked up): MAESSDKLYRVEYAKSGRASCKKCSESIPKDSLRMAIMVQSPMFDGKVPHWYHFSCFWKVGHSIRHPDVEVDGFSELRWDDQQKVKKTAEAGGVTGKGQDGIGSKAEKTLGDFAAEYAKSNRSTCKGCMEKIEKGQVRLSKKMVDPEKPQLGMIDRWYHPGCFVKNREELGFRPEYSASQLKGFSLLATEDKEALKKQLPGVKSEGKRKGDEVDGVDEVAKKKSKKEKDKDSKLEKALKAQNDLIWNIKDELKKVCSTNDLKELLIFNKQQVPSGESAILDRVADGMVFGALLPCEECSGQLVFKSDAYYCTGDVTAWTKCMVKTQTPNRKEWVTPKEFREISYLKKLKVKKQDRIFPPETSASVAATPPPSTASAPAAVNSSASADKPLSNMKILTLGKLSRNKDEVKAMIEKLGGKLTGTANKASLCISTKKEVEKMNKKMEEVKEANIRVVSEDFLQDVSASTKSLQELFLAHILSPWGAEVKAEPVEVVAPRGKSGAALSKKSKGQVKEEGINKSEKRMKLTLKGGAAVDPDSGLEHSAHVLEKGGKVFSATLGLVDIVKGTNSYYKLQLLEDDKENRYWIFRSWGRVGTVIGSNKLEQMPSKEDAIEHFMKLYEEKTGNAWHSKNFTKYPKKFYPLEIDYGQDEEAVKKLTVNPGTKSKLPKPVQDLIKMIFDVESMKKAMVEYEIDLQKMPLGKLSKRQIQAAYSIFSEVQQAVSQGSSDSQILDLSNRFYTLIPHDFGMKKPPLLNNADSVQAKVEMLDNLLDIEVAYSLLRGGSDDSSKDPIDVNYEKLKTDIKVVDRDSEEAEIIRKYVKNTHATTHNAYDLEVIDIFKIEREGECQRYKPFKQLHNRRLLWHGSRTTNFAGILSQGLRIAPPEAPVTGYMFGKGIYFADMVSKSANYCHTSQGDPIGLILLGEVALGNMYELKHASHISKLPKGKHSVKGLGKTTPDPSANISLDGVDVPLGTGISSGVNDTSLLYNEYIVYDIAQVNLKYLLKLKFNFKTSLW
CN(C)c1ccc(-c2nc3ncc(Cl)c(N4CCN(CC(=O)Nc5nccs5)CC4)c3[nH]2)cc1 was tested, and the “PARP1 L713F-nLuc/akaLuc ratio” value was 0.845.
C=CC(=O)Nc1cc2c(Nc3ccc(F)c(Cl)c3)ncnc2cc1OCCCN1CCOCC1 [Canertinib (CI-1033)] was tested, and the “PARP1 L713F-nLuc/akaLuc ratio” value was 1.01.
In the case of COc1cc2c(N3CCN(C(=O)Nc4ccc(OC(C)C)cc4)CC3)ncnc2cc1OCCCN1CCCCC1 [Tandutinib (MLN518)], the “PARP1 L713F-nLuc/akaLuc ratio” value is reported as 1.73.
In the case of CN(C(=O)c1ccc(F)cc1C(F)(F)F)C1CCN(c2nnc(-c3ccnn3C)c3ccccc23)CC1, the “PARP1 L713F-nLuc/akaLuc ratio” value is reported as 1.11.

Same assay, conditions: stock concentration (mM; final µM = stock mM x 1): 10; 24 h
In the case of N[C@@H]1CCCN(c2c(/C=C3\SC(=O)NC3=O)cccc2-c2ccccc2)C1, the “PARP1 L713F-nLuc/akaLuc ratio” value is reported as 0.726.
In the case of CC/C(=C(\c1ccc(O)cc1)c1ccc(OCCN(C)C)cc1)c1ccccc1 [4-Hydroxytamoxifen], the “PARP1 L713F-nLuc/akaLuc ratio” value is reported as 0.97.
With CCN(CC)Cc1cc(Nc2ccnc3cc(Cl)ccc23)ccc1O [Amodiaquine (dihydrochloride)] the “PARP1 L713F-nLuc/akaLuc ratio” value was 1.11.
With CCN(CC)CCCC(C)Nc1c2ccc(Cl)cc2nc2ccc(OC)cc12 (centres undefined) [Quinacrine Dihydrochloride Dihydrate] the “PARP1 L713F-nLuc/akaLuc ratio” value was 0.656.
In the case of NS(=O)(=O)NCCNc1nonc1/C(=N/O)Nc1ccc(F)c(Br)c1, the “PARP1 L713F-nLuc/akaLuc ratio” value is reported as 0.587.
With CN1CCc2c(c3ccccc3n2Cc2ccc(C(=O)NO)cc2)C1 [Tubastatin A] the “PARP1 L713F-nLuc/akaLuc ratio” value was 1.26.
CO[C@H]1C[C@@H]2CC[C@@H](C)[C@@](O)(O2)C(=O)C(=O)N2CCCC[C@H]2C(=O)O[C@H]([C@H](C)C[C@@H]2CC[C@@H](OC(=O)C(C)(CO)CO)[C@H](OC)C2)CC(=O)[C@H](C)/C=C(\C)[C@@H](O)[C@@H](OC)C(=O)[C@H](C)C[C@H](C)/C=C/C=C/C=C/1C was tested, and the “PARP1 L713F-nLuc/akaLuc ratio” value was 0.565.
With CNC(=O)c1ccc2cc([C@@]3(O)CCn4cncc43)ccc2c1 [TAK-700 (Orteronel)] the “PARP1 L713F-nLuc/akaLuc ratio” value was 0.776.
For COc1cc2ncnc(Nc3cc(Br)c(O)c(Br)c3)c2cc1OC, the “PARP1 L713F-nLuc/akaLuc ratio” value was 1.37.
For Cn1cncc1[C@@](N)(c1ccc(Cl)cc1)c1ccc2c(c1)c(-c1cccc(Cl)c1)cc(=O)n2C [Tipifarnib], the “PARP1 L713F-nLuc/akaLuc ratio” value was 0.456.
With Cc1cc(Cl)ccc1OCCCC(=O)NO [Droxinostat] the “PARP1 L713F-nLuc/akaLuc ratio” value was 2.78 (active).
In the case of Cc1cc(-c2ccccc2)cc(C(=O)NNS(=O)(=O)c2cccc(O)c2)c1F, the “PARP1 L713F-nLuc/akaLuc ratio” value is reported as 1.16.
With Cc1ccc(OCCSc2ncccn2)c(Br)c1 [ZLN024 (hydrochloride)] the “PARP1 L713F-nLuc/akaLuc ratio” value was 0.863.
In the case of CO[C@@H](C(=O)N1Cc2[nH]nc(NC(=O)c3ccc(N4CCN(C)CC4)cc3)c2C1)c1ccccc1 [Danusertib], the “PARP1 L713F-nLuc/akaLuc ratio” value is reported as 0.752.
For Cc1cc(C)c(CN2CCc3c(Cl)cc(-c4c(C)noc4C)c(Cl)c3C2=O)c(=O)[nH]1, the “PARP1 L713F-nLuc/akaLuc ratio” value was 0.881.
For O=C(NC[C@H](O)CN1CCc2ccccc2C1)c1cc(NC2COC2)ncn1, the “PARP1 L713F-nLuc/akaLuc ratio” value was 0.532 and 0.854.
For CO[C@H]1C(=O)[C@]2(C)[C@@H](OC)C[C@H]3OC[C@@]3(OC(C)=O)[C@H]2[C@H](OC(=O)c2ccccc2)[C@]2(O)C[C@H](OC(=O)[C@H](O)[C@@H](NC(=O)OC(C)(C)C)c3ccccc3)C(C)=C1C2(C)C [Cabazitaxel], the “PARP1 L713F-nLuc/akaLuc ratio” value was 1.2.
In the case of CC(=O)Nc1ccc(NC(=S)NC(=O)c2ccc(C(C)(C)C)cc2)cc1 [Tenovin-1], the “PARP1 L713F-nLuc/akaLuc ratio” value is reported as 0.509.
CC1(C)CNc2cc(NC(=O)c3cccnc3NCc3ccncc3)ccc21 [Motesanib Diphosphate (AMG-706)] was tested, and the “PARP1 L713F-nLuc/akaLuc ratio” value was 1.5.
For CC(=O)N[C@@H](CCCCN)C(=O)Nc1ccc2c(C)cc(=O)oc2c1, the “PARP1 L713F-nLuc/akaLuc ratio” value was 0.736.
For O=C(O)CCNc1cc(N2CCc3ccccc3CC2)nc(-c2cccnc2)n1, the “PARP1 L713F-nLuc/akaLuc ratio” value was 1.22.
In the case of CCNC(=O)CCC/C=C\C[C@@H]1[C@@H](/C=C/[C@@H](O)CCc2ccccc2)[C@H](O)C[C@@H]1O [Bimatoprost], the “PARP1 L713F-nLuc/akaLuc ratio” value is reported as 0.942.
For CNS(=O)(=O)C[C@H]1CC[C@H](N(C)c2[nH]cnc3nccc2-3)CC1 [Oclacitinib (maleate)], the “PARP1 L713F-nLuc/akaLuc ratio” value was 0.749.
For Nc1ccn([C@@H]2O[C@H](CO)[C@@H](O)C2(F)F)c(=O)n1 [Gemcitabine], the “PARP1 L713F-nLuc/akaLuc ratio” value was 0.416.
In the case of COC(=O)/C=C/c1ccccc1 [Methyl cinnamate], the “PARP1 L713F-nLuc/akaLuc ratio” value is reported as 1.29.
